# ChEMBL document CHEMBL3988442, “University of Dundee, Small-Polar-MMV Screening Library” (2021)
# Target: T1, Methionyl-tRNA synthetase, putative (Leishmania donovani (strain BPK282A1)) (UniProt E9BF75)
# T1 sequence (whole entry): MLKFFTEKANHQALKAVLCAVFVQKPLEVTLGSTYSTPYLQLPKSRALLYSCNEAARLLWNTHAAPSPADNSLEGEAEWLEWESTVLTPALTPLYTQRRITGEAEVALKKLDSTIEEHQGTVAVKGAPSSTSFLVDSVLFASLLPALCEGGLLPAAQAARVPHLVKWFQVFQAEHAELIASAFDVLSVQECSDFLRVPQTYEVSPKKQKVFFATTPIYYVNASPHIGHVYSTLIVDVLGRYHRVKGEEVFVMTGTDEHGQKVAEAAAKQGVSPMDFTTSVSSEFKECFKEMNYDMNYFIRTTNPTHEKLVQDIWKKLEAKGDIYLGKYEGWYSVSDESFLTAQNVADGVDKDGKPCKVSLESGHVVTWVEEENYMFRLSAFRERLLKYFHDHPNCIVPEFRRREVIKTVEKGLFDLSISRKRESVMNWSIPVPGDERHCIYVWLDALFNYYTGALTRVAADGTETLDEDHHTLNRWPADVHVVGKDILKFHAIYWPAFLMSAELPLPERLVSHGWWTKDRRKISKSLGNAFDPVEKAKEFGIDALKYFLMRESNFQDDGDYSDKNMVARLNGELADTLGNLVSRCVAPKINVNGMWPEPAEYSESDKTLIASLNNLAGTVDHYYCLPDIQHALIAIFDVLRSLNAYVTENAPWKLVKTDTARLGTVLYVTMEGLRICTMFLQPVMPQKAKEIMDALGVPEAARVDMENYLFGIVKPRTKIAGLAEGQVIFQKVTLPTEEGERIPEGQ
# Test: Leishmania donovani Methionine tRNA synthetase (LdMetRS):v7. Dose response assay
# Type: functional
# Set-up: conc 80 nM, time 150 minutes
smiles,measurement,setting,value
CCNc1cc(-c2ccccn2)nc(Nc2ccc(F)c(Cl)c2)n1,PXC50,MAX_EFFECT 18.84057971,< 4
same,PXC50,MAX_EFFECT 22.81449893,< 4
Nc1nc(CSc2ccccn2)nc2sc3c(c12)CCCCC3,PXC50,MAX_EFFECT 34.13333333,< 4
same,PXC50,MAX_EFFECT 39.15343915,< 4
COC(=O)CN(C)c1nc(-c2cccs2)nc2sc(C)c(C)c12,PXC50,MAX_EFFECT 23.66412214,< 4
same,PXC50,MAX_EFFECT 24.93702771,< 4
COCCNc1nc(CSc2ccccc2)nc2sc(C)c(C)c12,PXC50,MAX_EFFECT 27.86885246,< 4
same,PXC50,MAX_EFFECT 28.34224599,< 4
OB1OCc2ccccc21,PXC50,MAX_EFFECT 10.0456621,< 4
same,PXC50,MAX_EFFECT -0.566037736,< 4
O=C(c1ccccc1)C1CCN(c2cncc(-n3cccn3)n2)CC1,PXC50,MAX_EFFECT 17.57719715,< 4
same,PXC50,MAX_EFFECT 27.64084507,< 4
CN1CCN(c2ccc3ccc(C(=O)N4CCCCO4)cn23)CC1,PXC50,MAX_EFFECT 12.20657277,< 4
same,PXC50,MAX_EFFECT 19.44444444,< 4
CCNC(=O)c1ccc2ccc(N(CC)CC)n2c1,PXC50,MAX_EFFECT 16.85185185,< 4
same,PXC50,MAX_EFFECT 25.35211268,< 4
NC(=O)C1CN(c2nc(C3CC3)nc3sc4c(c23)CCCC4)CCO1 (stereo not given),PXC50,MAX_EFFECT 5.699481865,< 4
same,PXC50,MAX_EFFECT 7.446808511,< 4
O=c1cc(NCCCNCc2c[nH]c3ccc(Br)cc23)[nH]c2ccccc12,PXC50,"BOTTOM 0.0, HILLSLOPE 1.551467474, MAX_EFFECT 106.0606061, TOP 104.4534441",5.79
same,PXC50,"BOTTOM 0.546192845, HILLSLOPE 1.22385612, MAX_EFFECT 106.0465116, TOP 107.4209254",5.79
COCCNc1nc(-c2ccccn2)nc2sc3c(c12)CCCC3,PXC50,"BOTTOM 1.822787583, HILLSLOPE 1.291311311, MAX_EFFECT 71.49122807, TOP 102.6012048",4.27
same,PXC50,"BOTTOM -5.083400143, HILLSLOPE 1.043102409, MAX_EFFECT 66.66666667, TOP 106.555572",4.25
CCc1nc(NCCCN(C)C)c2cc(C)sc2n1,PXC50,MAX_EFFECT 12.06030151,< 4
same,PXC50,MAX_EFFECT 14.98771499,< 4
CCOC(=O)c1sc2nc(C)nc(NC3CCN(C4CC4)CC3)c2c1C,PXC50,MAX_EFFECT 19.59798995,< 4
same,PXC50,MAX_EFFECT 24.32432432,< 4
Cc1cc(C)n(C2=NC(NCCC(C)C)c3c(sc4c3CCCC4)N2)n1 (stereo not given),PXC50,MAX_EFFECT 4.798464491,< 4
same,PXC50,MAX_EFFECT 13.23763955,< 4
Cc1cc(C(F)(F)F)nc(CCNc2nc(C)nc3sccc23)n1,PXC50,MAX_EFFECT 8.838383838,< 4
same,PXC50,MAX_EFFECT 11.2244898,< 4
CCNc1nc(-c2ccc(CC)cc2)cc(C(F)(F)F)n1,PXC50,MAX_EFFECT 8.510638298,< 4
same,PXC50,MAX_EFFECT 9.32642487,< 4
Cc1nc(N2CCN(c3ccccc3O)CC2)c2c3c(sc2n1)CCC3,PXC50,"BOTTOM -0.0879, HILLSLOPE 1.043556985, MAX_EFFECT 58.82352941, TOP 100.0",4.16
same,PXC50,"BOTTOM -4.305210646, HILLSLOPE 1.068745934, MAX_EFFECT 61.20218579, TOP 100.0",4.17
Nc1noc2ccc(-c3cnc4ccc(NC5CCOCC5)nn34)cc12,PXC50,MAX_EFFECT 17.30279898,< 4
same,PXC50,MAX_EFFECT 20.1754386,< 4
CCN1c2ccc(-c3cncn3CCCn3ccnc3C)cc2CC1C (stereo not given),PXC50,MAX_EFFECT 36.73469388,< 4
same,PXC50,MAX_EFFECT 44.48598131,< 4
OB1OCc2cc(C(F)(F)F)ncc21,PXC50,MAX_EFFECT 8.490566038,< 4
same,PXC50,MAX_EFFECT 11.87214612,< 4
NC(=O)c1ccc(Cl)cc1Cl,PXC50,MAX_EFFECT 4.967602592,< 3
same,PXC50,MAX_EFFECT 16.92015209,< 3
CCNc1cc(-c2ccccn2)nc(Nc2ccc(OC)cc2)n1,PXC50,MAX_EFFECT 22.3255814,< 4
same,PXC50,MAX_EFFECT 23.54312354,< 4
Cc1nc(NCCCO)c2c(-c3cccs3)csc2n1,PXC50,MAX_EFFECT 5.852417303,< 4
same,PXC50,MAX_EFFECT 7.808564232,< 4
Cc1nc(NC(CC(C)C)C(=O)O)c2c3c(sc2n1)CCC3 (stereo not given),PXC50,MAX_EFFECT 14.004914,< 4
same,PXC50,MAX_EFFECT 14.57286432,< 4
O=C(c1ccc2ccc(N3CCN(CC4CC4)CC3)n2c1)N1CCCO1,PXC50,MAX_EFFECT 19.44444444,< 4
same,PXC50,MAX_EFFECT 22.0657277,< 4
Cc1sc2nc(-c3cccnc3)nc(NCCN3CCOCC3)c2c1C,PXC50,MAX_EFFECT 3.015075377,< 4
same,PXC50,MAX_EFFECT 4.668304668,< 4
Cc1cc2c(NC3CCCCC3)nc(-c3cccnc3)nc2s1,PXC50,MAX_EFFECT 17.08542714,< 4
same,PXC50,MAX_EFFECT 19.41031941,< 4
Cc1nc(NCCCC(=O)O)c2c3c(sc2n1)CCCC3,PXC50,MAX_EFFECT 9.823677582,< 4
same,PXC50,MAX_EFFECT 10.43256997,< 4
Cc1nc(N2CCC(N)C2)c2ccsc2n1 (stereo not given),PXC50,MAX_EFFECT 4.663212435,< 4
same,PXC50,MAX_EFFECT 6.914893617,< 4
CCCNc1nc(-c2ccc(C)cc2)cc(C(F)(F)F)n1,PXC50,MAX_EFFECT 6.21761658,< 4
same,PXC50,MAX_EFFECT 10.10638298,< 4
